# Screening results: PubChem BioAssay, Paczesny and Yang Labs, IUPUI and University of Michigan
# Only a selection was taken, and hits are over-represented in it overall.
# ST2 inh = inhibitors of human ST2 (IL1RL1) binding to IL-33, primary screen, biochemical, AlphaLISA; inhibition, % for hits at 17 µM; AID 1259354, 2018; 2.3% of 78,000 active; AlphaLISA ST2-Fc/biotin-IL-33 interaction, 1 h; Interleukin-1 receptor-like 1 (Homo sapiens), Q01638; in the data active means inhibition above about 30%
# Target sequence (Q01638 whole entry, looked up): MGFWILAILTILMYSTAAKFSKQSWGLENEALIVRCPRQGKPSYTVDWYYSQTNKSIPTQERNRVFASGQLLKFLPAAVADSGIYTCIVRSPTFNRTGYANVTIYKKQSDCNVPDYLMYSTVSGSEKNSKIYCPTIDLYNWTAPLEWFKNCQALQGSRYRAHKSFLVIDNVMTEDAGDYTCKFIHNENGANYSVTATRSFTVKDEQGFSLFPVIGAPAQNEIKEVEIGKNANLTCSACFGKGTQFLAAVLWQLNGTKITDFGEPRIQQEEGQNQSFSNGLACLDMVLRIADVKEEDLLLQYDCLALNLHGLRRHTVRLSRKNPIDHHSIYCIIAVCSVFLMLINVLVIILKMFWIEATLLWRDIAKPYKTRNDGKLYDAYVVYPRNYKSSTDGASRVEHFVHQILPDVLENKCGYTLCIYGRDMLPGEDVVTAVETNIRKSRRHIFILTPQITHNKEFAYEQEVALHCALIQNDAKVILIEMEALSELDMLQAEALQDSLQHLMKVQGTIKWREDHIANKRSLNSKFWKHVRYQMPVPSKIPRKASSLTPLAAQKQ
# * marks the source's active call; other numbers are inactive results; i = inactive.
SMILES,ST2 inh
Fc1ccc(CN2CCN(c3cccc(Cl)c3)CC2)cc1,i
CCN(CC)C(=O)Cn1cc(/C=C2\C(=O)NC(=O)N(c3ccccc3F)C2=O)c2ccccc21,i
COc1ccc(-c2ccc3n(c2=O)C[C@H]2C[C@@H]3CN(C(=O)c3ccc(C#N)cc3)C2)cc1,i
S=C(NCc1ccco1)NC[C@H]1C[C@@H]2CCN1C[C@@H]2CN1CCN(c2ccccn2)CC1,i
Cc1ccccc1N1CCN(Cc2ccc(O)cc2)CC1,i
CN1CCN(Cc2cccc(Br)c2)CC1,i
CCN(CC)C(=O)c1ccc2c(c1)N(CC(=O)NCc1ccc(C(C)C)cc1)C(=O)C1CCCCN21 (stereo unspecified),i
COC(=O)c1cccc(NC(=S)NC[C@H]2C[C@@H]3CCN2C[C@@H]3c2cc(-c3ccc(F)cc3)nn2C)c1,i
COC(=O)c1ccc(CNC(=O)CN2C[C@@H]3C[C@H](C2)c2cccc(=O)n2C3)o1,i
Cc1cc(NC(=O)c2cccn(Cc3cccc(C(F)(F)F)c3)c2=O)no1,i
Cc1c(C(c2ccccc2Cl)c2c(O)c3ccccc3oc2=O)c(=O)n(-c2ccccc2)n1C (stereo unspecified),i
O=[N+]([O-])c1ccccc1CN1CCN(c2ccc(Cl)cc2)CC1,i
CCN1CCN(Cc2cccc(Br)c2)CC1,i
Cc1ccsc1C1N(c2ccccn2)C(=O)C2CCCN21 (stereo unspecified),i
Cc1ccccc1-n1c(/C=C2\C(=O)N(C)c3ccccc32)nc2ccccc2c1=O,49.0%*
O=[N+]([O-])c1ccc(N2CCN(Cc3cccc(Cl)c3)CC2)cc1,36.0%*
COCCC(=O)N1C[C@@H]2C[C@H](C1)c1ccc(NC(=O)c3ccc(C#N)cc3)c(=O)n1C2,35.0%*
COc1ncc(CN2C[C@H]3C[C@H](O)[C@H](O)C[C@H]3C2)cn1,i
C#CCOc1c(I)cc(/C=C/[N+](=O)[O-])cc1OC,i
CCC(=O)c1ccc(OCC(=O)N2C[C@@H]3C[C@H](C2)c2cccc(=O)n2C3)cc1,i
COc1ccccc1N1CCN(C[C@H]2CN3CC[C@H]2C[C@@H]3CNS(=O)(=O)c2ccc(Cl)cc2)CC1,i
COc1ccc(/C=C/c2nc3ccccc3c(=O)n2-c2ccccc2OC)cc1,32.0%*
COc1ccc(C(c2c(O)c3ccccc3oc2=O)c2c(C)n(C)n(-c3ccccc3)c2=O)cc1 (stereo unspecified),i
COc1ccc(-c2cc([C@H]3CN4CC[C@H]3C[C@@H]4CNC(=O)Nc3cccc(C#N)c3)n(C)n2)cc1,i
O=c1c2ccccc2nc(-c2ccccc2Cl)n1-c1ccccc1O,i
SMILES,ST2 inh
O=C1NC(=O)C(=Cc2cn(CCOc3ccc4c(c3)OCO4)c3ccccc23)C(=O)N1,35.0%*
COc1ccc2c(c1)c(C(=O)NCc1snnc1C(C)C)c(C)n2C,i
CCCS(=O)(=O)NC[C@H]1C[C@@H]2CCN1C[C@@H]2c1cc(-c2ccccc2OC)nn1C,i
CC(C)(C)c1ccc(-c2cn(C[C@H]3CC4CCN3C[C@@H]4C(=O)NCc3ccc(F)cc3)nn2)cc1 (stereo partly specified),i
O=C(O)c1cccnc1CN1CC=C(c2ccccc2)CC1,i
CCCS(=O)(=O)Nc1ccc(=O)n2c1[C@@H]1C[C@@H](CN(C(=O)NC3CCCCC3)C1)C2,i
CC(c1c(O)c2ccccc2oc1=O)c1c(O)c2ccccc2oc1=O,36.0%*
COCCC(=O)N1C[C@@H]2C[C@H](C1)c1ccc(-c3cccc(C(F)(F)F)c3)c(=O)n1C2,i
CN1CCN(Cc2cccc([N+](=O)[O-])c2)CC1,i
O=c1c(-c2cccc(C(F)(F)F)c2)ccc2n1C[C@H]1C[C@@H]2CN(Cc2cccs2)C1,i
O=[N+]([O-])c1ccccc1CN1CC=C(c2ccc(F)cc2)CC1,30.0%*
C/C=C1/C[N+]2(C)C3CC1C(CO)C2Cc1c3[nH]c2ccc(O)cc12 (stereo unspecified),i
O=C(c1ccncc1)N1C[C@@H]2C[C@H](C1)c1c(-c3ccc(Cl)cc3)ccc(=O)n1C2,i
COc1ccc(Cl)cc1/C=C/[N+](=O)[O-],97.0%*
Brc1cccc(CN2CCN(c3ccccc3)CC2)c1,31.0%*
O=[N+]([O-])c1cccc(CN2CC=C(c3ccc(F)cc3)CC2)c1,35.0%*
COc1ccc(-n2c(/C=C/c3ccccc3)nc3ccccc3c2=O)cc1OC,i
O=[N+]([O-])c1ccc(CN2CCN(Cc3ccccc3)CC2)cc1,i
COc1ccc(CCNCc2c[nH]c3ccccc23)cc1OC,i
NC(=O)c1ccc(OCC(O)CN2CC=C(c3ccc(F)cc3)CC2)cc1 (stereo unspecified),i
CC(=O)N[C@@H](C)Cc1ccccc1,i
CCOc1ccc(CN2CCN(c3ccccc3C)CC2)cc1,i
CN1CCN(Cc2ccccc2[N+](=O)[O-])CC1,i
Cc1ccccc1-n1c(Cc2ccccc2)nc2ccccc2c1=O,i
O=c1c2ccccc2nc(/C=C/c2ccccc2)n1-c1ccccc1F,i
